# Measurements as given in the supplement of paper PMC10849652.
# The full data set covers some 7,900 targets. This sample favours those with a hit. About 0.6% of all pairs of compound and target were hits. A number with no mark means an inactive call.
# Legend:
# Experiment in all cases: log2 fold change, soluble protein after heating vs DMSO (PISA); higher = thermal stabilisation; K562 cells, 10 uM, 30 min; active = over 0.2 and 3.5 SD of the protein, either way, in both replicates (recomputed)
# [1] = compound: CC1=C(C=C(C=C1)NC(=O)C2=CC(=CC=C2)C(C)(C)C#N)NC3=CC4=C(C=C3)N=CN(C4=O)C
# How it was run: (§1)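 K562 cells at 2×10^6 cells/mL were treated for 30 min with 10 μM compound, and aliquots were heated for 3 min over 48°C-58°C before pooling. Extraction used PBS with 0.5% NP-40 at 4°C, and soluble protein was the supernatant after 21,000xg for 90 min, measured by TMTpro 16plex LC-MS/MS with channel sums equalised. Thermal stability values, relative to control samples and from duplicates, are log2 fold changes.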
# [2] = compound: CC1=C(C=C(C=C1)NC(=O)C2=CC(=CC=C2)N(C)C)NC(=O)C3=CC=C(C=C3)O
# How it was run: as §1
# [3] = compound: CC1=CC=C(C=C1)SC2=C3C=C(SC3=CN=C2)C(=O)N
# How it was run: as §1
# [4] = compound: CC1=NC(=CC=C1)C2=C(N=C(N2)C(C)(C)C)C3=CC4=NC=CN=C4C=C3
# How it was run: as §1
# Nexturastat A = compound: CCCCN(Cc1ccc(C(=O)NO)cc1)C(=O)Nc1ccccc1 [Nexturastat A]
# How it was run: as §1
# vemurafenib = compound: CCCS(=O)(=O)Nc1ccc(F)c(C(=O)c2c[nH]c3ncc(-c4ccc(Cl)cc4)cc23)c1F [vemurafenib]
# How it was run: as §1
# [5] = compound: CCCS(=O)(=O)Nc1ccc(F)c(C(=O)c2c[nH]c3ncc(Cl)cc23)c1F
# How it was run: as §1
# [6] = compound: CCCc1cc(C)[nH]c(=O)c1CNC(=O)c1cc(-c2ccnc(N3CCN(C)CC3)c2)cc2c1cnn2C(C)C
# How it was run: as §1
# givinostat = compound: CCN(CC)Cc1ccc2cc(COC(=O)Nc3ccc(C(=O)NO)cc3)ccc2c1 [givinostat]
# How it was run: as §1
# barasertib = compound: CCN(CCCOc1ccc2c(Nc3cc(CC(=O)Nc4cccc(F)c4)[nH]n3)ncnc2c1)CCOP(=O)(O)O [barasertib]
# How it was run: as §1
# [7] = compound: CC[C@@H]1C(=O)N(C)c2cnc(Nc3ccc(C(=O)NC4CCN(C)CC4)cc3OC)nc2N1C1CCCC1
# How it was run: as §1
# volasertib = compound: CC[C@@H]1C(=O)N(C)c2cnc(Nc3ccc(C(=O)N[C@H]4CC[C@H](N5CCN(CC6CC6)CC5)CC4)cc3OC)nc2N1C(C)C [volasertib]
# How it was run: as §1
# [8] = compound: CC[C@H](C)N1C=C(C2=C(C=C(C=C21)C3=CN=C(C=C3)N4CCNCC4)C(=O)NCC5=C(C=C(NC5=O)C)C)C
# How it was run: as §1
# epoxomicin = compound: CC[C@H](C)[C@@H](C(=O)N[C@@H]([C@@H](C)O)C(=O)N[C@@H](CC(C)C)C(=O)[C@]1(CO1)C)NC(=O)[C@H]([C@@H](C)CC)N(C)C(=O)C [epoxomicin]
# How it was run: as §1
# [9] = compound: CCn1c(C(=O)N(C2CC2)C2CC2)cc2c3c(ncn3C)c(Nc3cc(C)n(C)n3)nc21
# How it was run: as §1
# [10] = compound: CCn1cc(-c2ccnc3[nH]c(-c4cccc(CN(C)C)c4)cc23)c(-c2ccc(NC(=O)N(C)C)cc2)n1
# How it was run: as §1
# [11] = compound: CN(C)CC(=O)Nc1ccc2[nH]c(=O)c3ccccc3c2c1
# How it was run: as §1
# rosiglitazone = compound: CN(CCOC1=CC=C(C=C1)C[C@H]2C(=O)NC(=O)S2)C3=CC=CC=N3 (racemic) [rosiglitazone]
# How it was run: as §1
# [12] = compound: CN1C2=C(C3=C1C(=O)N(N=C3)CC4=CC(=CC=C4)N)SC(=C2)S(=O)C
# How it was run: as §1
# [13] = compound: CN1CCC(CNc2ccc3ncc(-c4cccc(OC(F)(F)F)c4)n3n2)CC1
# How it was run: as §1
# Chain of UniProt P42025 (P42025 whole entry, looked up): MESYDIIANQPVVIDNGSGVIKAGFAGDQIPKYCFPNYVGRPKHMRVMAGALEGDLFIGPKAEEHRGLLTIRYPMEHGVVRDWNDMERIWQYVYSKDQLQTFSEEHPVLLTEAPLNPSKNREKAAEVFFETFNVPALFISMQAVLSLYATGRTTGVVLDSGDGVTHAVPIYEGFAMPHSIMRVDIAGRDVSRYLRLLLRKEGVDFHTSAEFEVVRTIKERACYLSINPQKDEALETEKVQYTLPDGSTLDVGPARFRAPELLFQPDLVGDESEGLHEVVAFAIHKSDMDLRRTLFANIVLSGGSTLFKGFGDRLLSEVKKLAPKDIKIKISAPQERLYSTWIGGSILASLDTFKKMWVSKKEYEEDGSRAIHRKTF
# Chain of UniProt Q8N6D5 (Q8N6D5 whole entry, looked up): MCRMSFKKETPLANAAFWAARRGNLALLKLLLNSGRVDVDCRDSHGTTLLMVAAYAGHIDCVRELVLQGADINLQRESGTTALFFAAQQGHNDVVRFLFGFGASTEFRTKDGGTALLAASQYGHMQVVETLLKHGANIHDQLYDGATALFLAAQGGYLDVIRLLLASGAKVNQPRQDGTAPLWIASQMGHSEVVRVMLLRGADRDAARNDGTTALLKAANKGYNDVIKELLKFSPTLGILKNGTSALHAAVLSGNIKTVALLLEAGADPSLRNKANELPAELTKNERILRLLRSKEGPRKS
# Chain of UniProt Q8N2F6 (Q8N2F6 whole entry, looked up): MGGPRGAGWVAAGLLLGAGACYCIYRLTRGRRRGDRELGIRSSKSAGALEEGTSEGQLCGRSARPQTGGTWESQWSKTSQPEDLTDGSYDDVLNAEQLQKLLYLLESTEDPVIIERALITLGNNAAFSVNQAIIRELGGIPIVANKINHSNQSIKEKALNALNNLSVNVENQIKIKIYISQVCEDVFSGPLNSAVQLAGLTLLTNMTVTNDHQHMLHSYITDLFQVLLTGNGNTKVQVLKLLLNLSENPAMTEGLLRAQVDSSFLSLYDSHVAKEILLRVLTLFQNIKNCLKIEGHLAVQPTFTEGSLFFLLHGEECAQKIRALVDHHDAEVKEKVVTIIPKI
# Chain of UniProt Q7L1Q6 (Q7L1Q6 whole entry, looked up): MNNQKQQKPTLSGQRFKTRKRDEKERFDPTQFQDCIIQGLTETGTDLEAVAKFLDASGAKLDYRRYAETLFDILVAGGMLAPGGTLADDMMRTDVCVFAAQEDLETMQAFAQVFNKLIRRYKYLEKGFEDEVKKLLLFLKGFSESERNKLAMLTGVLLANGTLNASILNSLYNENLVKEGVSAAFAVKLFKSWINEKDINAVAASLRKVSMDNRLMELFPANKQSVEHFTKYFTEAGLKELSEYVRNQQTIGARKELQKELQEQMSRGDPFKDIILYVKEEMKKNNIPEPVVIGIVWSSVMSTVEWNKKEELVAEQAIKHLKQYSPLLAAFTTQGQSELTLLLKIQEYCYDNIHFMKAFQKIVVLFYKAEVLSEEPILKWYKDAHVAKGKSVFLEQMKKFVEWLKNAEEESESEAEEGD
# Chain of UniProt P08758 (P08758 whole entry, looked up): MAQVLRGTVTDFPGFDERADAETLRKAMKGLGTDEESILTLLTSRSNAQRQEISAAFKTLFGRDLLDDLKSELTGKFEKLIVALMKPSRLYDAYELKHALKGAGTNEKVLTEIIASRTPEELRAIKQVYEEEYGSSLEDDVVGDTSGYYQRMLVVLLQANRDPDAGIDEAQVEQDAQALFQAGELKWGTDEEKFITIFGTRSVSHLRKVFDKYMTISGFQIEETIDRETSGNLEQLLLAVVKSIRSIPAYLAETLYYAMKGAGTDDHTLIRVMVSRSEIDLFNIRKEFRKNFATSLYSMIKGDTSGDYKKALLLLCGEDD
# Chain of UniProt P11766 (P11766 whole entry, looked up): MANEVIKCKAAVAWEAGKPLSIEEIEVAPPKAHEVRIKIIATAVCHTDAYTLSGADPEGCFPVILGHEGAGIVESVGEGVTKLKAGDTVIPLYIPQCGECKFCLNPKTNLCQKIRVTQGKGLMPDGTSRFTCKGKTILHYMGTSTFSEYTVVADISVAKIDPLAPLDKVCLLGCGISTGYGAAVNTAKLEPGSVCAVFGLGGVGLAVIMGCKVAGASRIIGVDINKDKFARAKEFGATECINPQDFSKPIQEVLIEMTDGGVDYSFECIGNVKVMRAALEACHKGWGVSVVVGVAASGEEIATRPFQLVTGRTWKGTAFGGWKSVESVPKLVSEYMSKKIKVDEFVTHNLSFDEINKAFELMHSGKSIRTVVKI
# Chain of UniProt Q9P287 (Q9P287 whole entry, looked up): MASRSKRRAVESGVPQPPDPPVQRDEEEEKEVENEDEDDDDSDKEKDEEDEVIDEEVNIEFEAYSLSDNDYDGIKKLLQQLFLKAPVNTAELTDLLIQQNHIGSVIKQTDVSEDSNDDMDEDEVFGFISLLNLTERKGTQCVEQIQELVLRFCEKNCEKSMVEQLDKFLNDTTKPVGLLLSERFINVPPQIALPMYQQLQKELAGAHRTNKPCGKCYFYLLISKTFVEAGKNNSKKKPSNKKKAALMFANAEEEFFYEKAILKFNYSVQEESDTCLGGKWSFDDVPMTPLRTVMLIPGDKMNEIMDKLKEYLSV
# Chain of UniProt P56385 (P56385 whole entry, looked up): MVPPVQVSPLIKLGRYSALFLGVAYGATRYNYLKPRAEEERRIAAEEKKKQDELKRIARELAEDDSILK
# Chain of UniProt O94973 (O94973 whole entry, looked up): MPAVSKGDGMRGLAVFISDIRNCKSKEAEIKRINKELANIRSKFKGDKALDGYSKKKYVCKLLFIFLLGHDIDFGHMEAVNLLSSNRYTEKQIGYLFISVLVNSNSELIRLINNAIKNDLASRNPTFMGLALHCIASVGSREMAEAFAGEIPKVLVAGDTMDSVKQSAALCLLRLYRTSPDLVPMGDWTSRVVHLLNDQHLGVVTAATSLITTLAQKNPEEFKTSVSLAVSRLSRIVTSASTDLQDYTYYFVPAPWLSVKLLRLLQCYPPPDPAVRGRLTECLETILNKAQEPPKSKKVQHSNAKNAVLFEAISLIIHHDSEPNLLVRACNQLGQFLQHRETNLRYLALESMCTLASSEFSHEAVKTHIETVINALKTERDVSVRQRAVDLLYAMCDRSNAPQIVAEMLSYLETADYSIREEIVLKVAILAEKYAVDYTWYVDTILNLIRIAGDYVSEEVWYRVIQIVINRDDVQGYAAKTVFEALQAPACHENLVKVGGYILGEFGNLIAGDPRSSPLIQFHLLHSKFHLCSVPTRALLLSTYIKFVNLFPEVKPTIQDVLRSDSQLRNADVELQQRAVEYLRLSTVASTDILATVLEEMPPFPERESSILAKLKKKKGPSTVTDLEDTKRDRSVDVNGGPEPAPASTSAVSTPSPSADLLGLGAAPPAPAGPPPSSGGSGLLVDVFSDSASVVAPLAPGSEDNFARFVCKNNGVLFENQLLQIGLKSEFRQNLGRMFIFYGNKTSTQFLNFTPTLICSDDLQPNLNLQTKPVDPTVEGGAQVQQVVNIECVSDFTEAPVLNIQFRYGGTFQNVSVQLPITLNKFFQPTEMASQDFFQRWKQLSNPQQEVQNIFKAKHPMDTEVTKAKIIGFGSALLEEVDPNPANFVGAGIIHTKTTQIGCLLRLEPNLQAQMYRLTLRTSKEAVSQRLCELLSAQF
# Chain of UniProt Q8NHH9 (Q8NHH9 whole entry, looked up): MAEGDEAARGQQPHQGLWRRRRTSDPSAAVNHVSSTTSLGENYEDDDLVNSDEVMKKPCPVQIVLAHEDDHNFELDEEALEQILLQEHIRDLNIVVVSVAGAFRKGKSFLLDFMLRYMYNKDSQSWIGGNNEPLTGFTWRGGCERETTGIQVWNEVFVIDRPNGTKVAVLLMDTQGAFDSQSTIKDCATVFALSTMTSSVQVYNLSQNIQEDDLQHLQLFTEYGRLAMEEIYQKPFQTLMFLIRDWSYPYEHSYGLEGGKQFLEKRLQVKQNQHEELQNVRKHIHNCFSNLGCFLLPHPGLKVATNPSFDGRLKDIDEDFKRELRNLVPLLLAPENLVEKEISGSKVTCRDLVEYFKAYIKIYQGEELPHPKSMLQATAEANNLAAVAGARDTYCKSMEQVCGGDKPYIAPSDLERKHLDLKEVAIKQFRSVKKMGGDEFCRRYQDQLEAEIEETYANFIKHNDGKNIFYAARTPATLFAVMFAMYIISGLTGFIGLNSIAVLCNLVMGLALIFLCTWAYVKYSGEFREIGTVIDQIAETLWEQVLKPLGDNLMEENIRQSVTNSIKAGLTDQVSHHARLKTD
# Chain of UniProt Q92934 (Q92934 whole entry, looked up): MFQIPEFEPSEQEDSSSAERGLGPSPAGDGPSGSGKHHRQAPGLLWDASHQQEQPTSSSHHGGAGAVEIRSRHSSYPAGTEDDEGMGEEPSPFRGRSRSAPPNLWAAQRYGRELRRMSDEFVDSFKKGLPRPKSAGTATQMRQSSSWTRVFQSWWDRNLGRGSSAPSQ
# Chain of UniProt P42330 (P42330 whole entry, looked up): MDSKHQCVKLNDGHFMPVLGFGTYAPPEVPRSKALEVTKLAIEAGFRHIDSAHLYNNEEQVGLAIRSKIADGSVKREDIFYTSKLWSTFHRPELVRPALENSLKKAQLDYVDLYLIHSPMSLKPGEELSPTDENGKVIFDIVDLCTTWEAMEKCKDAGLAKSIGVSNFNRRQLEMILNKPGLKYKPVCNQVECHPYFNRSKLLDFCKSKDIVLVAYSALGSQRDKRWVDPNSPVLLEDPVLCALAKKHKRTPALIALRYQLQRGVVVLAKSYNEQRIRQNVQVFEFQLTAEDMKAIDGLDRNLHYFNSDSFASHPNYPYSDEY
Target,log2 fold change [1],log2 fold change [2],log2 fold change [3],log2 fold change [4],log2 fold change (Nexturastat A),log2 fold change (vemurafenib),log2 fold change [5],log2 fold change [6],log2 fold change (givinostat),log2 fold change (barasertib),log2 fold change [7],log2 fold change (volasertib),log2 fold change [8],log2 fold change (epoxomicin),log2 fold change [9],log2 fold change [10],log2 fold change [11],log2 fold change (rosiglitazone),log2 fold change [12],log2 fold change [13]
ADH5 (UniProt P11766),0.004,0.008,0.043,0.009,-0.103,-0.007,0.008,-0.046,-0.01,-0.023,0.01,0.02,-0.024,-0.016,0.043,-0.001,-0.01,0.026,-0.052,-0.02
AP2A2 isoform 2 (UniProt O94973),0.084,0,0.01,0.049,0.004,-0.008,0.002,0.038,0.003,0.002,0.026,-0.021,0,0.048,0.01,-0.012,0,0.012,0.008,0.089
ANXA5 (UniProt P08758),0.057,-0.065,-0.01,0.068,-0.116,0.07,0.071,0.039,0.033,0.034,-0.084,-0.214 (active),0.04,0.068,0.002,-0.041,0.012,0.007,-0.04,-0.042
ATL2 (UniProt Q8NHH9),0.022,-0.107,-0.013,0.029,0.037,-0.004,0.005,-0.104,0.023,0.019,0.031,0.037,0.066,0.092,-0.051,-0.127,0.028,0.017,-0.078,-0.032
ARMC10 (UniProt Q8N2F6),0.03,-0.087,-0.019,-0.046,0.056,0.12,0.074,0.072,0.063,0.019,-0.062,-0.333 (active),0.075,0.022,-0.017,-0.008,0.062,0.015,0.002,-0.044
ATP2A3 isoform 2 (UniProt Q93084),-0.024,-0.001,-0.013,0.004,0,-0.004,0.032,0.042,-0.01,0.011,-0.142,-0.208,0.046,0.06,0.014,-0.047,-0.028,0.009,-0.016,0.028
AKR1C3 (UniProt P42330),-0.034,-0.207,0.268,-0.007,0.022,-0.032,0.066,0.289,-0.003,0.014,0.011,0.009,-0.01,0,0.131,-0.247,0.067,-0.06,-0.127,0.214
BZW1 isoform 3 (UniProt Q7L1Q6),0.064,-0.014,0.036,0.038,0.016,0.107,0.126,0.105,0.084,0.06,-0.273,-0.82 (active),0.114,0.019,-0.128,-0.041,0.104,0.063,0.068,-0.33
ANKRD29 (UniProt Q8N6D5),0.046,0.022,0.027,-0.035,0.371,-0.064,-0.031,-0.073,0.247,-0.124,-0.021,-0.27,-0.152,0,-0.137,-0.233,0.025,0.111,-0.039,-0.043
ATP5ME (UniProt P56385),0.036,-0.037,0.031,0.011,-0.035,-0.003,-0.041,-0.041,0.027,0.007,0.004,0.038,-0.048,0.075,-0.002,0.002,-0.054,-0.013,0.018,0.069
BCCIP isoform 2 (UniProt Q9P287),0.042,-0.055,-0.015,0.022,-0.065,0.008,-0.003,-0.099,-0.066,0.026,-0.037,-0.038,0.044,0.019,0.023,0.022,0.026,0.021,-0.042,-0.028
ATP13A3 (UniProt Q9H7F0),0.027,0.031,-0.068,0.012,-0.042,-0.014,-0.02,-0.076,0.025,-0.001,-0.085,0.077,0.016,0,-0.014,-0.022,-0.012,0.128,-0.011,-0.401 (active)
BMP2K (UniProt Q9NSY1),0.01,0.033,-0.017,-0.011,0.126,0.011,0.01,-0.04,0.007,-0.014,0.13,0.115,-0.02,-0.053,0.269,0.023,-0.058,-0.044,0.008,0.656 (active)
BAD (UniProt Q92934),-0.198,0.007,-0.021,-0.051,-0.324 (active),-0.076,-0.037,0.05,-0.133,-0.003,-0.043,0.038,0.085,-0.086,0.014,0.022,-0.125,0.059,-0.069,-0.006
ACTR1B (UniProt P42025),-0.056,-0.124,0.001,-0.003,-0.134,-0.029,-0.022,-0.009,0.006,0.031,0.081,0.048,0.01,-0.008,-0.014,-0.581 (active),0.021,-0.033,-0.089,0.306
